From PubChem BioAssay come the findings set out here.

Experiment [1] can be described thus: rapamycin-like changes in RPL19A-GFP expression – cell-based, S. cerevisiae, multiplex flow cytometry, primary screen (AID 1862; in the data active means percent of DMSO control GFP below about 86%;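 further: lower values mimic rapamycin by blocking the RPL19A rise seen in DMSO cells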). The following applies: S. cerevisiae RPL19A-GFP strain, flow cytometry fluorescence, 3 h; at 10 µM; stronger effect = lower value.
The nature of experiment [2]: TOR pathway GLN3 branch reporter MEP2-GFP changes – S. cerevisiae, multiplex flow cytometry, primary screen (AID 1867;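 active means GFP response, as percent of the DMSO control, above the screen-wide mean plus 3 SD, about 139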;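 further: median GFP channel fluorescence of barcode-gated MEP2-GFP cells measured by flow cytometry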). The following applies: S. cerevisiae MEP2-GFP strain, 3 h, at 10 µM, stronger effect = higher value, 100% means same as DMSO wells.
A short description of experiment [3]: TOR pathway RTG branch CIT2 reporter changes – S. cerevisiae, GFP fusion, multiplex flow cytometry, primary screen (AID 1870;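 active means percent response above a set limit, the screen-wide mean plus 3 SD, cut at about 130% in these data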;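 further: barcoded CIT2-GFP strain pooled with four other GFP strains with rapamycin as positive control; median GFP fluorescence per well over plate mean of DMSO wells so 100% = DMSO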). The following applies: S. cerevisiae CIT2-GFP expression, 3 h, at 10 µM, stronger effect = higher value.
Experiment [4] can be described thus: TOR pathway LAP4-GFP level changes – S. cerevisiae, multiplex flow cytometry, primary screen (AID 1873). The following applies: S. cerevisiae LAP4-GFP expression, 3 h, at 10 µM, stronger effect = higher value.
Experiment [5] can be described thus: yeast AGP1-GFP level changes, GLN3 branch – cell-based, multiplex flow cytometry, S. cerevisiae, primary screen (AID 1887;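 active means GFP signal above the screen-wide mean plus 3 SD, that is over about 124.5% of the solvent control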;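 further: AGP1-GFP fusion strain of S. cerevisiae within a five-strain barcoded multiplex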). The following applies: 3 h, at 10 µM, stronger effect = higher value.
Experiment [6] can be described thus: reduced mouse 2C T cell binding to pMHC/ICAM-1 vesicles – MLPCN validation set, flow cytometry, LFA-1/ICAM-1 modulator project, pilot screen (AID 2523;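 active means response below a set limit, under 55% cells CD8-positive and vesicle-bound, and CD8 cells' 90th-percentile brightness under 279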;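 on vesicle binding response: mean PE anti-B7-1 fluorescence of CD8+ cells relative to row control; 100% = QL9-loaded vesicles with DMSO vehicle in the same plate row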). The following applies: 2C mouse CD8+ T cells, at 7 µM, stronger effect = lower value; double positive events: measured here: CD8+/vesicle+ event percentage.
Experiment [7] has as its target Integrin beta-1 (Homo sapiens) + Integrin alpha-4 (Homo sapiens) (UniProt P13612+P05556). Nature of the experiment: alpha4beta1 integrin LIBS antibody binding reduction – U937 cells, HUTS-21 mAb, flow cytometry, validation set, VLA-4 allosteric modulator project, pilot screen (AID 2674;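 active means inhibition above 50%, about 3 SD of the validation set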;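 further: antibody binding induced by the VLA-4 ligand LDV present at three times its Kd; 0% = LDV ligand with antibody and no compound and 100% = antibody without LDV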). The following applies: HUTS-21 LIBS mAb binding, at 6.7 µM, stronger effect = higher value, binding induced by LDV ligand.

Experiment [8] in a line: calorie-restriction mimetic ROS inhibitors, yeast – validation compound set, pilot screen (AID 2706;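 active means superoxide response below 65% of plate, a cut near 3 SD across the whole screen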;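 further: yeast exposed to compound for one week at 30 degrees C before staining; 100% = mean of all compound wells on the same plate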). The following applies: S. cerevisiae aging, superoxide DHE fluorescence; at 10 µM; stronger effect = lower value.
Experiment [9] deals with Beta-adrenergic receptor kinase 1 (Homo sapiens) (UniProt P25098). The experiment can be described thus: GRK2 binders displacing RNA aptamer, biochemical, validation, human GRK2, bead flow cytometry (AID 488806;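 active means aptamer binding inhibition above 30%, about 3 SD of noise from non-fluorescent compounds; inactive means inhibition at or below 30%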). The following applies: bead-bound GRK2, FAM-aptamer displacement, at 10 µM, stronger effect = higher value.
Chain of Beta-adrenergic receptor kinase 1 (Homo sapiens) (P25098 whole entry, looked up): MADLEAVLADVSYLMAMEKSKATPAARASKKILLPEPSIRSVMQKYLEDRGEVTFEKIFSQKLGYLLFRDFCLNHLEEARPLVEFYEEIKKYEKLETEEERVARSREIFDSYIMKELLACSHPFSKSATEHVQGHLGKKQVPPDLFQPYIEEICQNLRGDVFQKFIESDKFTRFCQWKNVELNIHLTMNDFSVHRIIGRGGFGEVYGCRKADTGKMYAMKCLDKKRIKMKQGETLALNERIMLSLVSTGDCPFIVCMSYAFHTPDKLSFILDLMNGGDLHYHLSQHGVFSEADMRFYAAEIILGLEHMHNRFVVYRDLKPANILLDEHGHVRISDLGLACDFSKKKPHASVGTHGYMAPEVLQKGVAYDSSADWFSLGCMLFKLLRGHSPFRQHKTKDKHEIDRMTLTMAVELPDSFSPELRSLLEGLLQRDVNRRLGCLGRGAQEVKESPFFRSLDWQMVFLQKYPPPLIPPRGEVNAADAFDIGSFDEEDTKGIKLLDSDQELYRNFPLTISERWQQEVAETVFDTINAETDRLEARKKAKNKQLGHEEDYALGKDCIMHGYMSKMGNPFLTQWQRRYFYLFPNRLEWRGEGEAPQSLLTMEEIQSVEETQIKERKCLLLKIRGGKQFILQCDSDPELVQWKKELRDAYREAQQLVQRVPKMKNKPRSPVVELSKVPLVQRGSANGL
For experiment [10], the target named is Beta-2 adrenergic receptor (Homo sapiens) (UniProt P07550). The experiment can be described thus: agonist-induced loss of surface beta2AR – cell-based, FAP fluorogen, flow cytometry, validation set, pilot screen (AID 504459;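 active means percent response above 42, roughly 3 SD of non-fluorescent test compounds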;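 further: agonist-driven loss of surface beta2AR via internalization measured by FAP dye flow cytometry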). The following applies: Am2.2-beta2AR cells, at 10 µM, stronger effect = higher value.
Chain of Beta-2 adrenergic receptor (Homo sapiens) (P07550 whole entry, looked up): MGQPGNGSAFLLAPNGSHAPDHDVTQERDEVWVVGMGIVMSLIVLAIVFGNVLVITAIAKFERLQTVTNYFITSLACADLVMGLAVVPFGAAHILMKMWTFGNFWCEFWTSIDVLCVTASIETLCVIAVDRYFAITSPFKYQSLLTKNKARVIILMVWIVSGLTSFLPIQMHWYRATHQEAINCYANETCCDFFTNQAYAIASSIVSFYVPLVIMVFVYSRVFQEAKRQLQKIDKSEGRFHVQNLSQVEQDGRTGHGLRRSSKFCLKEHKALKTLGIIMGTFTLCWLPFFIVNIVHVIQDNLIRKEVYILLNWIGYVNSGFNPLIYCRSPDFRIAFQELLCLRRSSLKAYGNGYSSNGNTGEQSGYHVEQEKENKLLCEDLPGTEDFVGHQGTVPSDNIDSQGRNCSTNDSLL
The target in experiment [11] is AP-2 complex subunit beta (Homo sapiens) (UniProt P63010). The experiment can be described thus: beta-arrestin/AP2 interaction blockers – biochemical, validation set, GST-AP2 beads, flow cytometry, pilot screen (AID 504541;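 active means inhibition above 54%, about 3 SD of non-fluorescent compounds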;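 further: AP2 carries R879A mutation and is captured from E. coli lysate; bead-bound FITC arrestin peptide fluorescence measuring arrestin peptide binding to AP2; 0% = DMSO wells and 100% = excess unlabeled arrestin peptide control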). The following applies: FITC arrestin peptide, at 10 µM, stronger effect = higher value, AP2 beta2 appendage fragment, R879A mutant.
Chain of AP-2 complex subunit beta (Homo sapiens) (P63010 whole entry, looked up, the tested form may be a part, one chain of several): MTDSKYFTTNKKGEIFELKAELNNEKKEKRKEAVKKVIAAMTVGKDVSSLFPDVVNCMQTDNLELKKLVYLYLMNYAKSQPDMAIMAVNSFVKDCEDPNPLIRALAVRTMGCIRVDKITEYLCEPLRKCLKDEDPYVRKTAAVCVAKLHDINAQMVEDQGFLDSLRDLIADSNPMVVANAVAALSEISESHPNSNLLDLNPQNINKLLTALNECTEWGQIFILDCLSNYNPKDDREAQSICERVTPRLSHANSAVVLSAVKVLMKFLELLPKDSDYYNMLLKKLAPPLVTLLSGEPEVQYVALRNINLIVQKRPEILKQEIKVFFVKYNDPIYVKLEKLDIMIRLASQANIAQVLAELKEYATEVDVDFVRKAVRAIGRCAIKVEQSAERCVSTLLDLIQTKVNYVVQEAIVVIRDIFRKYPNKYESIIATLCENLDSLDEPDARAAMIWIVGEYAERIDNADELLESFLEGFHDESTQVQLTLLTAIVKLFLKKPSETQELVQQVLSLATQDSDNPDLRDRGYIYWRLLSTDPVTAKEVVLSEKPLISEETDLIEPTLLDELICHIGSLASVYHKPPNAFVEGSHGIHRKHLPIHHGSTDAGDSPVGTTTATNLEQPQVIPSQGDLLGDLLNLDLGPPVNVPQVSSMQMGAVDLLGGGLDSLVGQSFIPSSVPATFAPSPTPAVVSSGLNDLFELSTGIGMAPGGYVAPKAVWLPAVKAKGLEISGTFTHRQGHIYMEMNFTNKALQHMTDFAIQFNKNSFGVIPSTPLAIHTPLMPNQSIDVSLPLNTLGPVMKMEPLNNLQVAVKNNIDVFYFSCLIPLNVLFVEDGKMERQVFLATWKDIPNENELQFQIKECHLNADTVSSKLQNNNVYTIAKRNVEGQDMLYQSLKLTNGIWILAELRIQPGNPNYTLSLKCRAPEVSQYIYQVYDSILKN
Experiment [12] in a line: cytosolic pH regulators acting via V-ATPase – S. cerevisiae, pHLuorin, HTS validation (AID 504600; in the data active means response above about 15%;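 further: plate controls were DMSO for no effect and reference compound for full effect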). The following applies: V-ATPase proton transport, at 10 µM, stronger effect = higher value.
The subject of experiment [13] is anti-desmoglein-3 scFv antibody binding to human DSG3. Nature of the experiment: blockers of pathogenic pemphigus antibody–desmoglein-3 binding – biochemical, validation compound set, bead-based, flow cytometry, pilot screen (AID 588368;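 active means binding below the plate cutoff, the plate median minus 3 SD, with a reading above zero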;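 further: signal is the median channel fluorescence of bead-bound GFP antibody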). The following applies: Protein G beads, DSG3-Fc, scFv-GFP binding, at 10 µM, stronger effect = lower value.
The nature of experiment [14]: Nile Red efflux blockade in pump-expressing yeast – validation compound set, multiplex, phenotypic, pilot screen (AID 588506;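 active means efflux inhibition above 0.42, the validation set average plus 4 SD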;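 further: Nile Red retained in cells so higher fluorescence means more efflux inhibition; 0 = negative control wells and 1 = enniatin B 25 µM full block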). The following applies: S. cerevisiae pump-expressing triplex, Nile Red efflux flow cytometry; at 10 µM; stronger effect = higher value; the pumps come from Candida albicans.
The target of experiment [15] is ATP-binding cassette sub-family B member 6 (Homo sapiens) (UniProt Q9NP58). Nature of the experiment: blockers of ABCB6-driven porphyrin uptake – K562-ABCB6 cells, flow cytometry, validation set, pilot screen (AID 588550;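 active means inhibition above the screen-wide mean plus 3 SD, about 51%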;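 further: 0% = DMSO wells and 100% = benzethonium chloride 70 µM positive control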). The following applies: K562-ABCB6 porphyrin accumulation, 1 h, at 10 µM, stronger effect = higher value.
Chain of ATP-binding cassette sub-family B member 6 (Homo sapiens) (Q9NP58 whole entry, looked up): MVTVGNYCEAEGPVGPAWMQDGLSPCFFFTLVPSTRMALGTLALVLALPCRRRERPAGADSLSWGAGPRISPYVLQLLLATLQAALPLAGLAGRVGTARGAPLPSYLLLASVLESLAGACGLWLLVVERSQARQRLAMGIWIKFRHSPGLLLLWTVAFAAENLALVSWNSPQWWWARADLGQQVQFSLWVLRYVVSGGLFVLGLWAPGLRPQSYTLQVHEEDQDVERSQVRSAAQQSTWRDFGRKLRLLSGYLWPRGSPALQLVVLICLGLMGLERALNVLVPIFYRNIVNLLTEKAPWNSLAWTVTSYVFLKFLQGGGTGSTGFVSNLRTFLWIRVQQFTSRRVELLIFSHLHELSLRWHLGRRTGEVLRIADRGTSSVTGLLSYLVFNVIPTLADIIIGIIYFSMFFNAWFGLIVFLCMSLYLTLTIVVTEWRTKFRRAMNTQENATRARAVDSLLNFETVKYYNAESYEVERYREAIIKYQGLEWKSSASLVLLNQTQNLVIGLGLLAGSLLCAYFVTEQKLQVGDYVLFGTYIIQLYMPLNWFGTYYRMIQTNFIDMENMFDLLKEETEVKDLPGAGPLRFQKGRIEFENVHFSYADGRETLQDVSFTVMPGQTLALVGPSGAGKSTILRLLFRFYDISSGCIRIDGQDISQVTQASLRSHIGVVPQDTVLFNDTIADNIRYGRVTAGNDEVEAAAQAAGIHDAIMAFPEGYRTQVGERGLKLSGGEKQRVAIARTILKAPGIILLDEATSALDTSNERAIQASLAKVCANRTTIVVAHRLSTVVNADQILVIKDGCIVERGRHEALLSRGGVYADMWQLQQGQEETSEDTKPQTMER
Experiment [16] is described as follows: AML differentiation inducers, ER-HoxA9 marrow cells – cell-based, GFP/MAC1 double positive, flow cytometry, validation set, primary screen (AID 588685;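 active means differentiation response of at least 50%, scaled between solvent and reference control, from cells with both markers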;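 further: compound exposure lasts four days before antibody staining and flow analysis; 0% = DMSO wells and 100% = 5 µM fulvestrant positive control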). The following applies: stronger effect = higher value, normalized: vehicle 0, fulvestrant 100.

Inconclusive results are not listed. Active and inactive are the calls of the source.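 How the source made its calls, unless noted: active means GFP signal, as percent of the solvent control, above the screen mean plus 3 SD, about 149; inconclusive means no reading because the compound's own fluorescence upset strain identification; inactive means the rest.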

Chain of Integrin beta-1 (Homo sapiens) + Integrin alpha-4 (Homo sapiens) (P05556 whole entry, looked up): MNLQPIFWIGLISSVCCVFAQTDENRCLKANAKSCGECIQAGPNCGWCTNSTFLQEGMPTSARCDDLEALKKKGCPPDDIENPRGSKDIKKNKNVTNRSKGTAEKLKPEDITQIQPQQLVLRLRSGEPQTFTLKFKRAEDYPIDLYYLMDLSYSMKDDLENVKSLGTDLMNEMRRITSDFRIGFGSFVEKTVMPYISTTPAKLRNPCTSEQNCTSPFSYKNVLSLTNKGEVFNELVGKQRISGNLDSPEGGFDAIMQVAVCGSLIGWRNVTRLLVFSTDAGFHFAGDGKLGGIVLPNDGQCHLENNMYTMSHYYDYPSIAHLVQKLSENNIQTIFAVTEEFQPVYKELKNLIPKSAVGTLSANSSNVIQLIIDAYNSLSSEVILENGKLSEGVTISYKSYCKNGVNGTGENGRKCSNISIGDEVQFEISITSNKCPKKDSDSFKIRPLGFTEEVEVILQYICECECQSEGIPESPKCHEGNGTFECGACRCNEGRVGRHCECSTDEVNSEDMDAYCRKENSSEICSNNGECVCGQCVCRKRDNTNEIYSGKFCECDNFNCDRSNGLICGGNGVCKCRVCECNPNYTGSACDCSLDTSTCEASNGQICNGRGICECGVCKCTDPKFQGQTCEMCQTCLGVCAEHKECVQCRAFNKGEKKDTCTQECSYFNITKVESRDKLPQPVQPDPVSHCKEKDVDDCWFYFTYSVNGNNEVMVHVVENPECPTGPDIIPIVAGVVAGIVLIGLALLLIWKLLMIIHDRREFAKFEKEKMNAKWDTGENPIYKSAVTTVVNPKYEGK
Chain of Integrin beta-1 (Homo sapiens) + Integrin alpha-4 (Homo sapiens) (P13612 whole entry, looked up): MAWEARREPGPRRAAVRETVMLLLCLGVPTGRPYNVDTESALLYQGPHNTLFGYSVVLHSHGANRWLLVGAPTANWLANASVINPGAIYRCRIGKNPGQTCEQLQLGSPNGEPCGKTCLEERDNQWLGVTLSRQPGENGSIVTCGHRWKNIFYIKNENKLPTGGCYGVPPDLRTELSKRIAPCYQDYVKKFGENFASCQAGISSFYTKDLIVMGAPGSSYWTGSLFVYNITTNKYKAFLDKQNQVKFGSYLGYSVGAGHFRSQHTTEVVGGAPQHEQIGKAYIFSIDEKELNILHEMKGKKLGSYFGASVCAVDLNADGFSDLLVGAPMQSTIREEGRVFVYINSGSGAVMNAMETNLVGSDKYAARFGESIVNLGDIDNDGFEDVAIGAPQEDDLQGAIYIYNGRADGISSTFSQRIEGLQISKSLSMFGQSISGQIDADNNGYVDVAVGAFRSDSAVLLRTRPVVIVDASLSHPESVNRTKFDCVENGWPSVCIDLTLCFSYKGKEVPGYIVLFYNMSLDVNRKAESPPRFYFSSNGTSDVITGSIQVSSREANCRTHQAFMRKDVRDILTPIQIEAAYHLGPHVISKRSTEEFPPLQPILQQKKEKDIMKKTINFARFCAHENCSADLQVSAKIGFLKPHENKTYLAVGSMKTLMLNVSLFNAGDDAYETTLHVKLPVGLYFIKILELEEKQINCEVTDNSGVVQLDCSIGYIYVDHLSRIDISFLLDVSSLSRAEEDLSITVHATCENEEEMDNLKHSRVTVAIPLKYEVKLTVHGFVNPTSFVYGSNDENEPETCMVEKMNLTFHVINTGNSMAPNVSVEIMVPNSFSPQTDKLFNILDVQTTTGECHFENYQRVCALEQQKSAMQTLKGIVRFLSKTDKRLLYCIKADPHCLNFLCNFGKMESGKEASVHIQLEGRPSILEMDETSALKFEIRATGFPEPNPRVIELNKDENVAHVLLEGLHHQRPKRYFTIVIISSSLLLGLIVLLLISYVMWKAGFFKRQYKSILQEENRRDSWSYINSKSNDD

Take `COc1ccc(-c2c3c(=O)n(C)c(=O)n(C)c3cn2C2CCCCC2)cc1`: the percent of DMSO control GFP in [1] is 95.2% (inactive). In addition, the GFP response vs DMSO in [2] was 109% (inactive); in experiment [4] it was 113% (inactive). Also, the percent response of DMSO control in experiment [3] was 88.2% (inactive). In addition, the GFP response, % of DMSO in experiment [5] is 92.6% (inactive). In addition, the double positive events in experiment [6] came to 58.5%. Moreover, the vesicle binding response in experiment [6] is 132% (inactive). Moreover, the inhibition in experiment [7] is -14.1% (inactive); in experiment [11] it was 1.05% (inactive); in [15], 9% (inactive). In experiment [8], the superoxide response (% of plate) is 106% (inactive). Further, the aptamer binding inhibition in [9] is -1% (inactive). The response is 14.9% (inactive) in experiment [10] and 2.1% (inactive) in experiment [12]. In addition, the binding (% of control) in experiment [13] was 95.5% (inactive). For the same compound, the efflux inhibition (fraction of control) in [14] was 0.05 (inactive). Besides, the differentiation response in experiment [16] is -16.8% (inactive).

Consider `O=S(=O)(CCc1nc2ccccc2[nH]1)c1ccc(Cl)cc1`, for which the percent of DMSO control GFP in experiment [1] is 98.6% (inactive). Besides, the results for the GFP response vs DMSO in [2] and in experiment [4] were 106% (inactive) and 124% (inactive), respectively. For the same compound, the percent response of DMSO control in experiment [3] was 98.6% (inactive). Also, the GFP response, % of DMSO in experiment [5] was 99.7% (inactive). The double positive events in [6] worked out at 60.3%. Besides, the vesicle binding response in experiment [6] was 159% (inactive). In addition, the figures for the inhibition in experiment [7], in [11] and in experiment [15] were -7.25% (inactive), -4.72% (inactive) and -7% (inactive), respectively. In addition, the superoxide response (% of plate) in experiment [8] was 104% (inactive). For the same compound, in experiment [9], the aptamer binding inhibition was -2% (inactive). Also, the response in [10] was 13.4% (inactive); in experiment [12] it was -0.13% (inactive). For the same compound, in experiment [13], the binding (% of control) is 103% (inactive). Further, the efflux inhibition (fraction of control) in experiment [14] was -0.21 (inactive). The differentiation response in experiment [16] was -16.8% (inactive).

On to `COc1ccc2c(c1OC)C(=O)OC2C1c2c(cc3c(c2OC)OCO3)CCN1C` (stereo not drawn), for which the percent of DMSO control GFP in experiment [1] was 97.8% (inactive). The GFP response vs DMSO was 100% (inactive) in [2] and 91.4% (inactive) in experiment [4]. In experiment [3], the percent response of DMSO control is 104% (inactive). In addition, the GFP response, % of DMSO in experiment [5] is 95.7% (inactive). The compound also returned a double positive events in experiment [6] of 60.2%. In experiment [6], the vesicle binding response is 230% (inactive). For the same compound, the values for the inhibition in experiment [7], in experiment [11] and in [15] were 11% (inactive), -5.89% (inactive) and -1% (inactive), respectively. In experiment [8], the superoxide response (% of plate) was 92.5% (inactive). Also, the aptamer binding inhibition in experiment [9] is 5% (inactive). The response in experiment [10] was -9.24% (inactive); in experiment [12], -1.48% (inactive). For the same compound, in [13], the binding (% of control) is 96.4% (inactive). Besides, the efflux inhibition (fraction of control) in experiment [14] was -0.29 (inactive). Further, the differentiation response in [16] is -2.69% (inactive).

With `Clc1ccc2c(c1)[C@H]1OCC[C@H]1[C@@H](c1ccco1)N2`, in experiment [1], the percent of DMSO control GFP is 108% (inactive). The GFP response vs DMSO was 105% (inactive) in experiment [2] and 113% (inactive) in experiment [4]. For the same compound, the percent response of DMSO control in experiment [3] was 107% (inactive). Moreover, the GFP response, % of DMSO in [5] was 88.8% (inactive). Besides, the double positive events in [6] worked out at 54.8%. Also, the vesicle binding response in experiment [6] was 144% (inactive). The inhibition in [7] was 1.59% (inactive); in experiment [11] it was 3.61% (inactive); in [15], -23% (inactive). In addition, the superoxide response (% of plate) in experiment [8] was 103% (inactive). The aptamer binding inhibition in [9] is -1% (inactive). In addition, the response was 3.26% (inactive) in experiment [10] and 3.05% (inactive) in [12]. In addition, in [13], the binding (% of control) was 104% (inactive). For the same compound, in [14], the efflux inhibition (fraction of control) was 0.27 (inactive). Further, in experiment [16], the differentiation response was -16.3% (inactive).
